The values that follow come from PubChem BioAssay.

Calls of active or inactive are those of the source.

Assay [1] is described as follows: optical density shifts of acrAB sulA E. coli – strain DRC41, OD650, 48 h, E. coli filamentation inducer project, primary screen (AID 1152).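 Note: E. coli MC1000 strain DRC41 lacking acrAB efflux pump and sulA.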 Conditions: higher = more signal, called active from +8 up or from −8 down.
Assay [2] can be described thus: probe aLefty1 binding on compound microarray – biochemical, small-molecule microarray, 635/667 nm fluorescence, primary screen (AID 1153).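 Note: score merges spot fluorescence with signal-to-noise ratio from the scanned slide images.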 Conditions: higher = more signal.
Assay [3] in a line: plasmodial surface anion channel blockers, osmotic lysis – cell-based, P. falciparum Indochina, OD700, 1 h, primary screen (AID 1154). Conditions: P. falciparum Indochina infected RBC osmotic lysis, higher = more signal, called active from +8 up or from −8 down.
Assay [4] can be described thus: plasmodial surface anion channel blockers, osmotic lysis – cell-based, P. falciparum Indochina, OD700, 2 h, primary screen (AID 1155).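 Note: lysis reports solute entry through the parasite surface anion channel PSAC.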 Conditions: P. falciparum Indochina infected erythrocytes, higher = more signal, called active from +8 up or from −8 down.
Assay [5] is described as follows: changes in parasitized red cell lysis, either direction – P. falciparum Indochina, OD700, 3 h, PSAC antagonist project, primary screen (AID 1156). Conditions: P. falciparum-infected erythrocytes, osmotic lysis, higher = more signal, called active from +8 up or from −8 down.
A short description of assay [6]: plasmodial surface anion channel blockers, osmotic lysis – cell-based, P. falciparum Indochina, OD700, 18 h, primary screen (AID 1157). Conditions: P. falciparum Indochina infected erythrocytes, osmotic lysis OD700, 18 h; higher = more signal, called active from +8 up or from −8 down.
The nature of assay [7]: S6 kinase pathway phospho-S6 level changes – cell-based, A549, cytoblot, luminescence, serum-stimulated, primary screen (AID 1158).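 Note: serum-stimulated A549 lung adenocarcinoma cells; signal is phosphorylated S6 detected by cytoblot immunostaining with HRP secondary.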 Conditions: 5 h, higher = more signal.
In assay [8] the target is NADPH oxidase 2 (Homo sapiens) (UniProt P04839). Put plainly: compounds shifting NOX2 Amplex Red fluorescence – cell-based, HEK293-NOX2, PMA-stimulated, NOX inhibitor project, primary screen (AID 1159). Note: test concentration not given here. Conditions: 45 min, higher = more signal, called active from +8 up or from −8 down.
Chain of NADPH oxidase 2 (Homo sapiens) (P04839 whole entry, looked up): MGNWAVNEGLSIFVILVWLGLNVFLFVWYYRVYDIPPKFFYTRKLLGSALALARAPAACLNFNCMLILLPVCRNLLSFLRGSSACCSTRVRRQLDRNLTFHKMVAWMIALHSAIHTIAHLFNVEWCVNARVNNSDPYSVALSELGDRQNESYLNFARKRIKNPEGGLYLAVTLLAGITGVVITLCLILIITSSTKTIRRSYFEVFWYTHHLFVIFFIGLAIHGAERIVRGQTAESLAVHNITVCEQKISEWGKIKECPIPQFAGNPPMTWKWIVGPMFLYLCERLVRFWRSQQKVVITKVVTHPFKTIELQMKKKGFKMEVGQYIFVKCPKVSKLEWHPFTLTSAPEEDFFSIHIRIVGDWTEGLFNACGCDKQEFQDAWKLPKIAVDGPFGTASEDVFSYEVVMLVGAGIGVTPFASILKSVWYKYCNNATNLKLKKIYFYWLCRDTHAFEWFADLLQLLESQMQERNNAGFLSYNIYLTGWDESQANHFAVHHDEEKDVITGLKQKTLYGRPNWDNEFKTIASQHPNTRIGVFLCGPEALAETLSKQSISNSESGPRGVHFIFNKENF
The target in assay [9] is NADPH oxidase 4 (Homo sapiens) (UniProt Q9NPH5). Put plainly: compounds shifting NOX4 Amplex Red fluorescence – cell-based, HEK293-NOX4, tetracycline-induced, NOX inhibitor project, primary screen (AID 1160). Conditions: HEK293-NOX4, Amplex Red H2O2 fluorescence, 45 min; higher = more signal, called active from +8 up or from −8 down.
Chain of NADPH oxidase 4 (Homo sapiens) (Q9NPH5 whole entry, looked up): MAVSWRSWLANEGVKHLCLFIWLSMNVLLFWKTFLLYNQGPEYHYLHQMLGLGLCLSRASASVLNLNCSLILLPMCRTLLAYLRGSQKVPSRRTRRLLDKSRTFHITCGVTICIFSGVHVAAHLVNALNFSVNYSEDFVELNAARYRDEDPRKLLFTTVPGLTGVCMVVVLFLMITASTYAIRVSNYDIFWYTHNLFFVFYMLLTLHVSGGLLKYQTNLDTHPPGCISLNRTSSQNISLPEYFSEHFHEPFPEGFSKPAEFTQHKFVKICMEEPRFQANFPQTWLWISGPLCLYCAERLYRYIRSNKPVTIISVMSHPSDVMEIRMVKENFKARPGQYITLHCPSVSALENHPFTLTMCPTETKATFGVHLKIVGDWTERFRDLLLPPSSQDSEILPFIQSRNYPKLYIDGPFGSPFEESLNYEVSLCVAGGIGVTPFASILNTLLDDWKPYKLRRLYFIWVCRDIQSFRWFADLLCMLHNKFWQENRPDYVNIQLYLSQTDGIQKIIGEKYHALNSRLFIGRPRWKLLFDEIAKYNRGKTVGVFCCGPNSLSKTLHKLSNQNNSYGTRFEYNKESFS
For assay [10], the target named is NADPH oxidase 5 (Homo sapiens) (UniProt Q96PH1). The assay can be described thus: compounds shifting NOX5 Amplex Red fluorescence – cell-based, HEK293-NOX5, NOX inhibitor project, primary screen (AID 1161). Conditions: HEK293-NOX5, ionomycin, 45 min, higher = more signal.
Chain of NADPH oxidase 5 (Homo sapiens) (Q96PH1 whole entry, looked up): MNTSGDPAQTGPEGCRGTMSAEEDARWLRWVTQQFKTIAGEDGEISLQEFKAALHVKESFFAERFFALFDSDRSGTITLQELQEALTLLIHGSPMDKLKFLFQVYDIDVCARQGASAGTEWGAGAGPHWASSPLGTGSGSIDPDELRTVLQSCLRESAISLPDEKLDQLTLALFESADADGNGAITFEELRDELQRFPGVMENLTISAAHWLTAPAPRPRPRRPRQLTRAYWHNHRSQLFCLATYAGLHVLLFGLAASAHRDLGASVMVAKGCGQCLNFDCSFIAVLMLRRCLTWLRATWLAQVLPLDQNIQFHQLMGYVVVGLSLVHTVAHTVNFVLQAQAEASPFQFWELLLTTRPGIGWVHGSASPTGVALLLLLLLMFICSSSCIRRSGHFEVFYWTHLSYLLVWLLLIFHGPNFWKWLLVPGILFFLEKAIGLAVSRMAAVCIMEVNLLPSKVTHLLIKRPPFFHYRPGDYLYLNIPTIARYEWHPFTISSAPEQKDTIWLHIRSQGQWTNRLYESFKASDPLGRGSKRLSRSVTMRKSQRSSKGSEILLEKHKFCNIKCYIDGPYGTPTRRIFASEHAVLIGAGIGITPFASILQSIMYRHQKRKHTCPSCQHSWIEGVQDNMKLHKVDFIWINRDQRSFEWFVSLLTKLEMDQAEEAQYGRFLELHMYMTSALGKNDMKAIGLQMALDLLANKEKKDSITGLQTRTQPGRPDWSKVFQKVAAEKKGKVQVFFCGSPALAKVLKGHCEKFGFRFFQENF
Assay [11] is described as follows: compound effects on lung adenocarcinoma cell viability – A549, calcein-AM fluorescence, 48 h, basal, profiling panel (AID 1162). Note: test concentration not given here. Conditions: higher = more signal.
The nature of assay [12]: compound effects on differentiated 3T3-L1 adipocyte viability – cell-based, 3T3-L1 adipocytes, calcein-AM fluorescence, 48 h, basal, profiling panel (AID 1163). Note: test concentration not given here. Conditions: 3T3-L1 adipocytes viability, higher = more signal.
Assay [13] is described as follows: compound effects on hepatocellular carcinoma cell viability – HepG2, calcein-AM fluorescence, 48 h, basal, profiling panel (AID 1164). Note: test concentration not given here. Conditions: higher = more signal.
A short description of assay [14]: compound effects on multiple myeloma cell viability – MM1S, calcein-AM fluorescence, 48 h, basal, profiling panel (AID 1165). Note: test concentration not given here. Conditions: higher = more signal.
Assay [15] in a line: calcein-AM signal in unstimulated myeloma cells – cell-based, calcein-AM fluorescence, 48 h, PK04 Diversity Set, profiling panel (AID 1166).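 Note: cells grown under basal conditions without added stimulus; test concentration not given here.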 Conditions: RPMI8226 myeloma viability, higher = more signal.
The nature of assay [16]: JC-1 mitochondrial signal, unstimulated HepG2 cells – cell-based, JC-1 fluorescence, 24 h, 100 nL compound, profiling panel (AID 1167). Note: test concentration not given here. Conditions: HepG2 mitochondrial potential, higher = more signal.
Assay [17] in a line: JC-1 mitochondrial signal, unstimulated adipocytes – cell-based, JC-1 fluorescence, 3T3-L1 adipocytes, 24 h, 100 nL compound, profiling panel (AID 1168). Note: test concentration not given here. Conditions: JC-1 mitochondrial fluorescence, higher = more signal, called active from +8 up or from −8 down.
Assay [18] is described as follows: JC-1 mitochondrial signal, unstimulated myeloma cells – cell-based, JC-1 fluorescence, RPMI8226, 24 h, 100 nL compound, profiling panel (AID 1169). Note: test concentration not given here. Conditions: JC-1 mitochondrial potential fluorescence, higher = more signal.
A short description of assay [19]: JC-1 mitochondrial signal, unstimulated MM1S myeloma – cell-based, JC-1 fluorescence, 24 h, 100 nL compound, profiling panel (AID 1170). Note: test concentration not given here. Conditions: MM1S mitochondrial potential, higher = more signal.
A short description of assay [20]: resazurin metabolic signal in A549 cells – cell-based, resazurin fluorescence, 24 h, PK04 Diversity Set, profiling panel (AID 1171). Note: test concentration not given here. Conditions: A549 viability, higher = more signal, called active from +8 up or from −8 down. On the technique in general: Resazurin is reduced to fluorescent resorufin, in cell work by metabolically active cells.

As for `C=C(/C(=C/C[C@@H](OC(C)=O)c1ccccc1OCCO)c1cc(C(=O)OC)ccc1OC)C(C)C`, the z-score in assay [1] is 0.516 (inactive); in assay [3], 14.6 (active); in assay [4], 2.61 (inactive); in assay [5], 1.4 (inactive); in assay [6] it was 0.994 (inactive); in assay [7], 0.0105. The z-score is 1.58 (inactive) in assay [8]; -0.286 (inactive) in assay [9]; -1.43 in assay [10]; 0.793 in assay [11]; -0.515 in [12]; 0.561 in assay [13]. For the same compound, the z-score is -3.21 in [14]; -1.11 in assay [15]; 0.605 in assay [16]; 0.118 (inactive) in assay [17]; 0.367 in assay [18]; -0.503 in assay [19]. The z-score in [20] was 0.583 (inactive). The composite z-score in [2] was -0.0545.
For the compound `C=CCC(OC(C)=O)[C@@H]1[C@@H](N(Cc2cc3ccccc3o2)C(=O)Cc2ccc(OC)cc2)c2cc(OCCCO)ccc2N1C(=O)Cc1ccc2ccccc2c1` (stereo not given in full), the z-score in assay [1] is -0.476 (inactive); in [3], 2.63 (inactive); in [4], -0.005 (inactive); in assay [5] it was 1.35 (inactive); in assay [6], 0.308 (inactive); in [7], 0.638. Besides, the z-score in [8] is -0.282 (inactive); in [9], -0.427 (inactive); in assay [10], 1.21; in assay [11], 0.583; in [12], 0.592; in assay [13], -0.118. Also, the z-score in [14] is 0.0786; in assay [15], -0.929; in [16], 2.27; in assay [17], -0.315 (inactive); in assay [18], 0.00245; in assay [19], -0.692. Moreover, the z-score in assay [20] is -1.16 (inactive). Further, the composite z-score in [2] was determined as 0.152.
For the compound `COC(=O)C1=CC(CCCO)=CC(c2ccc(CN3CCCC3)cc2)N(Cc2sc3ccccc3c2Cl)C=C1C(=O)OC` (stereo not given), the z-score is 1.68 (inactive) in assay [1]; 3.27 (inactive) in assay [3]; -0.28 (inactive) in assay [4]; -0.235 (inactive) in [5]; -1.02 (inactive) in assay [6]; 1.6 in assay [7]. For the same compound, the z-score in assay [8] was 0.613 (inactive); in assay [9] it was 0.311 (inactive); in assay [10] it was 0.116; in assay [11], 1.38; in assay [12], 0.0739; in [13] it was 1.72. For the same compound, the z-score is 0.217 in assay [14]; 0.662 in assay [15]; 4.71 in assay [16]; 0.531 (inactive) in assay [17]; 0.393 in assay [18]; 2.3 in assay [19]. Moreover, the z-score in [20] was -0.142 (inactive). The compound further had a composite z-score in assay [2] of 1.17.
Consider `CCN(CC)c1ccc(N2CC=CC34O[C@@H]5C=CCOC(=O)[C@@H]5[C@H]3C(=O)N(CCCO)[C@@H]4C2=O)cc1` (stereo not given in full), for which the z-score in [1] was 1.33 (inactive); in assay [3] it was 0.246 (inactive); in assay [4], -0.655 (inactive); in assay [5], 0.649 (inactive); in [6] it was -1.36 (inactive); in [7], 4.3. For the same compound, the z-score in assay [8] is -0.0266 (inactive); in assay [9] it was -0.497 (inactive); in assay [10], 0.785; in [11] it was -0.0867; in assay [12] it was 1.85; in assay [13], -0.244. For the same compound, the z-score was 1.8 in assay [14]; 0.28 in assay [15]; 0.432 in assay [16]; 0.604 (inactive) in assay [17]; 0.19 in assay [18]; 0.536 in assay [19]. The z-score in assay [20] was -0.481 (inactive). In assay [2], this compound showed a composite z-score of 0.027.
